Results taken from PubChem BioAssay AID2158 (National Center for Advancing Translational Sciences (NCATS), 2009).
Results filed as inconclusive are left out. Calls of active or inactive are those of the source. Calls follow the shape of the dose curve; as a rule, active = well fitted inhibition curve with a large enough effect; inconclusive = small, poorly fitted or top-dose-only effect; inactive = no such curve, though single readings can be large or run the other way.

Biological target: Cruzipain (Trypanosoma cruzi) (UniProt P25779)
Sequence (P25779 123-467 limits assumed): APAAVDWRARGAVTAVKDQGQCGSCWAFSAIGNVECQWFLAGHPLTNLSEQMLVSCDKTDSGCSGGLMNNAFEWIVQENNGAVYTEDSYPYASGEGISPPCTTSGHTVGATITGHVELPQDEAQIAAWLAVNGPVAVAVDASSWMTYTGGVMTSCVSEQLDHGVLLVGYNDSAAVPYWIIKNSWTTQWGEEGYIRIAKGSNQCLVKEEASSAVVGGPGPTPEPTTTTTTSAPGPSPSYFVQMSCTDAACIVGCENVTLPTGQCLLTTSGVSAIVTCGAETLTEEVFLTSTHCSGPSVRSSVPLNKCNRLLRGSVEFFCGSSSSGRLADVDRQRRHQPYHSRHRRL
Experiment: Confirmation qHTS Assay for Inhibitors of Cruzain; also: nearly all actives have a fitted effect of over 40% in size;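 as to activity change, negative = inhibition: plate controls were uninhibited enzyme control for no effect and buffer wells lacking enzyme for full effect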
Conditions: purified cruzain, Z-FR-AMC fluorescence, 0.01% Triton
Procedure, shortened: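 Reaction progress from the 60 s rise in AMC fluorescence (ex 360, em 450 nm) after adding 2 uM Z-FR-AMC. Before this, 1.5 nM cruzain sat 15 min at room temperature with compound in pH 5.5 acetate buffer with 5 mM DTT and 0.01% Triton X-100.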
Potency is read from the fitted curve at half-maximal effect.

| Structure (SMILES) | activity change, negative = inhibition | Potency |
| --- | --- | --- |
| CC(C)COC(=O)c1nnsc1NC(=O)Nc1ccccc1 | -3.71% (inactive) | – |
| CC(C)(C)OC(=O)NCc1nnc(-c2nc3ccccc3[nH]2)o1 | -4.26% (inactive) | – |
| N#Cc1nc(N)nc(N2CCCCC2)n1 | – | 7.94 µM (active) |
| COc1nc(C#N)nc(N2CCCCC2)n1 | – | 2.82 µM (active) |
| COc1ccc(OC)c(C(=O)COC(=O)CNC(=O)C2CCCCC2)c1 | – | 7.08 µM (active) |
| C=C(C)C(=O)OC1(C(F)(F)F)Oc2cc(C)ccc2NC1=O (stereo unspecified) | – | 14.1 µM (active) |
| CCCCNC(=O)Cn1c(SCc2cccc(F)c2)nc2ccncc21 | -27.5% (inactive) | – |
| N#Cc1nc(NCC(F)F)c2ncn(-c3cc(F)cc(F)c3)c2n1 | – | 0.0562 µM (active) |
| COc1cc(-c2nn3c(-c4cc(-c5ccccc5)n[nH]4)nnc3s2)cc(OC)c1OC | -7.01% (inactive) | – |
| N#Cc1nc(Nc2cccc(Br)c2)nc(NC2CCCC2)n1 | – | 0.1 µM (active) |
| N#Cc1nc(Nc2cccc(Cl)c2)c2ncn(C3CCCC3)c2n1 | – | 0.0501 µM (active) |
| C=Cn1ccnc1P(=S)(c1ccc2c(c1)c1ccccc1n2CC)c1nccn1C=C | -8.46% (inactive) | – |
| CC(C)(C)OC(=O)Cc1nnc(-c2cc3ccccc3[nH]2)s1 | -10.9% (inactive) | – |
| N#CCSc1nc2scc(-c3cccs3)c2c(=O)n1CCc1ccccc1 | -7.68% (inactive) | – |
| CCOc1ccc(-c2cc3nc(C4CCN(C(=O)OC(C)(C)C)CC4)c(C(=O)O)cn3n2)cc1 | -33% (inactive) | – |
| Cc1cc(OCCCn2c(CCNC(=O)C3CCCCC3)nc3ccccc32)ccc1Cl | – | 1.12 µM (active) |
